# According to PubChem BioAssay (NCATS):
# A number with no mark means an inactive call. Inconclusive results are not listed. Where a call stands in place of a potency, no number is given. Active and inactive are the calls of the source. Calls follow the shape of the dose curve; as a rule, active = well fitted curve in the direction sought with a large enough effect; inconclusive = small, poorly fitted or top-dose-only effect, or another doubt; inactive = no such curve, though single readings can be large; an effect the other way counts as inactive or inconclusive.
# Columns and labels:
# [1] = molecular target: Glutathione peroxidase 1 (Homo sapiens) (UniProt P07203); experiment: Primary qHTS Assay for Inhibitors of Recombinant Selenoprotein Glutathione Peroxidase 1 (GPX1) (AID 1845191); also: nearly all actives have a fitted effect of over 65% in size
# Outline: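 Recombinant GPX1 (10 nM final) was preincubated with compound for 30 min at room temperature, then reacted with 1 mM GSH, 0.5 mM CHP, 0.5 mM NADPH and 100 nM glutathione reductase; NADPH fluorescence (340/450 nm) was read at 0 and 15 min.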
# [2] = molecular target: Phospholipid hydroperoxide glutathione peroxidase GPX4 (Homo sapiens) (UniProt P36969); experiment: Primary qHTS Assay for Inhibitors of Recombinant Selenoprotein Glutathione Peroxidase 4 (GPX4) (AID 1845192); also: nearly all actives have a fitted effect of over 65% in size; as to activity change, negative = inhibition: series mostly up to about 50 µM
# Outline: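 GR-coupled readout: 100 nM GR, 1 mM GSH, 0.5 mM NADPH; NADPH fluorescence (ex 340/em 450 nm) read at t=0 and after 15 min RT. GPX4 200 nM, preincubated 30 min with compound; substrate 0.5 mM CHP.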
# [3] = molecular target: Luciferin 4-monooxygenase (Photinus pyralis) (UniProt P08659); experiment: Primary firefly luciferase (FLuc) qHTS assay for identification of artifact compounds. (AID 1845220); also: nearly all actives have a fitted effect of over 60% in size; as to activity change, negative = inhibition: series mostly up to about 54 µM
# Outline: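 qHTS, 15 min compound preincubation with substrate (10 uM luciferin, 10 uM ATP) at RT, then 10 nM FLuc; 5 min; luminescence; % inhibition vs no-enzyme/DMSO controls, 4-parameter Hill fit.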
# [4] = Primary fluorescence-based thiol-reactive (MSTI) qHTS assay for identification of artifact compounds. (AID 1845221); also: nearly all actives have a fitted effect of over 65% in size; also: potency is read from the fitted curve at half-maximal effect;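 as to activity change, negative = thiol reactive: series mostly up to about 54 µM; thiol-reactive compounds lower the probe fluorescence signal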
# Outline: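 Curve-fitted percent inhibition (4-parameter Hill) derived from fluorescence, Ex 525/Em 598 nm, scaled with Acetyl-MSTI and MSTI; 1 h incubation at room temperature.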
# [5] = test system: Nanoluciferase (engineered Oplophorus gracilirostris luciferase); experiment: Primary Nanoluciferase (NLuc) qHTS assay for identification of artifact compounds. (AID 1845222); also: series mostly up to about 54 µM
# Outline: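 Luminescence read-out of secreted NLuc in S16 cell conditioned medium (1:55); compounds tested with 15 min RT preincubation, then Nano-Glo substrate 1:100, 5 min. % inhibition vs no-enzyme and DMSO controls, 4-parameter Hill fit.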
# Sequence of Glutathione peroxidase 1 (Homo sapiens) (P07203 whole entry, looked up): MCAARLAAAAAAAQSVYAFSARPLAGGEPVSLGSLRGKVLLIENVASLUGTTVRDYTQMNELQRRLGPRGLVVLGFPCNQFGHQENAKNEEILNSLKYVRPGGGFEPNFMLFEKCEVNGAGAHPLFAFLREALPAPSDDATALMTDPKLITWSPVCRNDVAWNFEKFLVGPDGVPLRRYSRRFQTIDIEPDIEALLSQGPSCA
# Sequence of Phospholipid hydroperoxide glutathione peroxidase GPX4 (Homo sapiens) (P36969 whole entry, looked up): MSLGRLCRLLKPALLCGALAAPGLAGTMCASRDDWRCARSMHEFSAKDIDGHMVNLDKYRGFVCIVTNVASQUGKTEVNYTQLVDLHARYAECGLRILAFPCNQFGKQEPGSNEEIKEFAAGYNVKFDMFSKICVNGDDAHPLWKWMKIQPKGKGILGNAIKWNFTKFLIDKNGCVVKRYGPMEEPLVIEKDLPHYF
smiles,measurement,setting,value
CC(=O)OC1C(OC(=O)c2ccccc2)C2C(C)(C)CC(=O)CC2(C)C23CCC(C)(C2)C(O)CC13 (stereo not given),Potency,[1],inactive
same,Potency,[2],inactive
same,Potency,[3],inactive
same,Potency,[4],inactive
same,Potency,[5],inactive
C=C1C(=O)OC2/C=C(\CO)CC/C=C(\C=O)CC(OC(=O)CC(C)C)C12 (stereo not given),Potency,[1],inactive
same,Potency,[2],inactive
same,Potency,[3],inactive
same,Potency,[4],16.5 µM (active)
same,Potency,[5],inactive
CC(=O)OC[C@@]12C(=O)C[C@@H](C)[C@]3(C[C@@H](c4ccoc4)O[C@H]3OC(C)=O)[C@H]1CCC[C@]21CO1,Potency,[1],inactive
same,Potency,[2],inactive
same,Potency,[3],inactive
same,Potency,[4],inactive
same,Potency,[5],inactive
COc1ccc([C@H]2CNC(=O)C2)cc1OC1CCCC1,Potency,[1],inactive
same,Potency,[2],inactive
same,Potency,[3],inactive
same,Potency,[4],inactive
same,Potency,[5],inactive
C=C1CCC2C(C)(C)C(O)CCC2(C)C1CCC(C)CCO (stereo not given),Potency,[1],inactive
same,Potency,[2],inactive
same,Potency,[3],inactive
same,Potency,[4],16.5 µM (active)
same,Potency,[5],inactive
C[C@@H]1CC[C@]2(C(=O)O[C@@H]3O[C@H](CO)[C@@H](O)[C@H](O)[C@H]3O)CC[C@]3(C)C(=CCC4[C@@]5(C)C[C@@H](O)[C@H](O)[C@@](C)(C(=O)O[C@H]6[C@H](O)C[C@@]7(C)C(CC[C@]8(C)C7CC=C7[C@H]9[C@](C(=O)O[C@@H]%10O[C@H](CO)[C@@H](O)[C@H](O)[C@H]%10O)(CC[C@@H](C)[C@@]9(C)O)CC[C@]78C)[C@@]6(CO)C(=O)O)C5CC[C@]43C)[C@@H]2[C@]1(C)O (stereo not given in full),outcome,[1],inactive [at 9.52 µM]
same,"activity change, negative = inhibition",[2],-0.473% [at 9.73 µM]
same,"activity change, negative = inhibition",[3],0.17% [at 11.6 µM]
same,"activity change, negative = thiol reactive",[4],-3.19% [at 11.5 µM]
same,"activity, negative = inhibition",[5],-2.05% [at 11.6 µM]
CC(=O)NCC(=O)N1C2CCC1c1cc(Nc3ncc(C(F)(F)F)c(NC4CCC4)n3)ccc12 (stereo not given),Potency,[1],inactive
same,Potency,[2],inactive
same,Potency,[3],inactive
same,Potency,[4],inactive
same,Potency,[5],inactive
C[C@@H]1O[C@@H](O[C@H]2[C@H](O)[C@@H](O[C@@H]3O[C@H](CO)[C@@H](O)[C@H](O[C@@H]4O[C@H](CO)[C@@H](O)[C@H](O)[C@H]4O)[C@H]3O)[C@H](O[C@H]3CC[C@@]4(C)C(=CC[C@@H]5C4CC[C@@]4(C)C5C[C@@H]5OC6(CC[C@@](C)(CO[C@@H]7O[C@H](CO)[C@@H](O)[C@H](O)[C@H]7O)O6)[C@@H](C)[C@@H]54)C3)O[C@@H]2CO)[C@H](O)[C@H](O)[C@H]1OC1OC(CO)C(O)C(O)C1O (stereo not given in full),"activity, negative = inhibition",[1],1.32% [at 9.52 µM]
same,outcome,[2],inactive [at 9.73 µM]
same,"activity change, negative = inhibition",[3],2.07% [at 11.6 µM]
same,"activity change, negative = thiol reactive",[4],23.9% [at 11.5 µM]
same,"activity, negative = inhibition",[5],1.98% [at 11.6 µM]
O=C(O)[C@H](Cc1ccc(Nc2nccc3ccncc23)cc1)NC1=C(Br)C(=O)C12CCCCC2,Potency,[1],inactive
same,Potency,[2],inactive
same,Potency,[3],inactive
same,Potency,[4],inactive
same,Potency,[5],inactive
CC1=CC(=O)[C@H]2C(C)(C)CCC[C@]2(C)[C@@]1(O)CO,Potency,[1],inactive
same,Potency,[2],inactive
same,Potency,[3],inactive
same,Potency,[4],inactive
same,Potency,[5],inactive
O=C(O)c1cc2cccc([N+](=O)[O-])c2[nH]1,Potency,[1],inactive
same,Potency,[2],inactive
same,Potency,[3],inactive
same,Potency,[4],21.2 µM (active)
same,Potency,[5],inactive
COc1ncc2cc(C(=O)Nc3cc(C(=O)NCc4cccc(Cl)c4)ccc3Cl)c(=O)[nH]c2n1,Potency,[1],inactive
same,Potency,[2],inactive
same,Potency,[3],inactive
same,Potency,[4],inactive
same,Potency,[5],inactive
C[C@@H]1O[C@@H](O[C@H]2[C@H](O[C@H]3CC[C@@]4(C)C(CC[C@]5(C)C4CC=C4[C@@H]6CC(C)(C)CC[C@]6(C(=O)O[C@@H]6OC[C@H](O)[C@H](O)[C@H]6O[C@@H]6O[C@@H](C)[C@H](O[C@@H]7O[C@H](CO)[C@@H](O)[C@H](O)[C@H]7O)[C@H](O)[C@H]6O)[C@H](O)C[C@]45C)C3(C)C)O[C@H](CO)[C@@H](O[C@@H]3OC[C@@H](O)[C@H](O)[C@H]3O)[C@@H]2O)[C@H](O)[C@H](O)[C@H]1O (stereo not given in full),"activity, negative = inhibition",[1],-13.9% [at 9.52 µM]
same,outcome,[2],inactive [at 9.73 µM]
same,"activity change, negative = inhibition",[3],-1.49% [at 11.6 µM]
same,"activity change, negative = thiol reactive",[4],113% [at 11.5 µM]
same,"activity, negative = inhibition",[5],3.16% [at 11.6 µM]
COc1c2c(c(C)c3c1C(=O)OC3)OC1(C)CC(O)C34OC(OC)(CC(OC(C)=O)C3(C)C1C2)OC4(C)C (stereo not given),Potency,[1],inactive
same,Potency,[2],inactive
same,Potency,[3],inactive
same,Potency,[4],inactive
same,Potency,[5],inactive
CC(=O)N1CCN(C(=O)Cc2ccc(Nc3ncc(F)c(Nc4ccc(C(=O)Nc5ccccc5Cl)cc4)n3)cc2)CC1,Potency,[1],inactive
same,Potency,[2],inactive
same,Potency,[3],inactive
same,Potency,[4],inactive
same,Potency,[5],inactive
CC1CCC2C(C)(C)[C@@H](O)CC[C@]2(C)C12Cc1c(O)cc3c(c1O2)CN(C(CCC(=O)O)C(=O)O)C3=O (stereo not given in full),Potency,[1],inactive
same,Potency,[2],inactive
same,Potency,[3],inactive
same,Potency,[4],inactive
same,Potency,[5],inactive
COC(=O)C12C(=O)C(C)=C(O)C1(C)C(C)=CC1C3(CO)CCC(O)C(C)(C)C3CCC12C (stereo not given),Potency,[1],inactive
same,Potency,[2],inactive
same,Potency,[3],inactive
same,Potency,[4],inactive
same,Potency,[5],inactive
COc1cc(C)c(C(=O)O[C@H]2[C@@H](OC(C)=O)[C@H](n3ccc(=O)[nH]c3=O)O[C@@H]2CO)c(OC)c1,Potency,[1],inactive
same,Potency,[2],inactive
same,Potency,[3],inactive
same,Potency,[4],inactive
same,Potency,[5],inactive
CC1CCC23COC(=O)C2=CC(O)CC3C1(C)CCC1=CC(O)OC1=O (stereo not given),Potency,[1],inactive
same,Potency,[2],inactive
same,Potency,[3],inactive
same,Potency,[4],3.29 µM (active)
same,Potency,[5],inactive
C[C@@H]1O[C@@H](O[C@H]2[C@@H]3C=CO[C@@H](O[C@@H]4O[C@H](CO)[C@@H](O)[C@H](O)[C@H]4O)[C@@H]3[C@@]3(CO)O[C@@H]23)[C@H](OC(=O)/C=C/c2ccccc2)[C@H](O)[C@H]1O,Potency,[1],inactive
same,Potency,[2],inactive
same,Potency,[3],inactive
same,Potency,[4],7.93 µM (active)
same,Potency,[5],inactive
C/C=C/C=C/C=C/C(=O)OC1C=C(C=O)C(O)(C(=O)O)C2(C)CCCC(C)(C)C12 (stereo not given),Potency,[1],inactive
same,Potency,[2],inactive
same,Potency,[3],inactive
same,Potency,[4],5.82 µM (active)
same,Potency,[5],inactive
C=CC(=O)Nc1cc(Nc2nccc(-c3c[nH]c4ccccc34)n2)c(OC)cc1N(C)CCN(C)C,Potency,[1],inactive
same,Potency,[2],inactive
same,Potency,[3],inactive
same,Potency,[4],1.68 µM (active)
same,Potency,[5],inactive
CC1(C)CC[C@@]2(C(=O)O[C@@H]3O[C@H](CO)[C@@H](O)[C@H](O)[C@H]3O)C(C1)C1=CCC3[C@@]4(C)CC[C@@H](O[C@@H]5O[C@H](C(=O)O)[C@@H](O[C@@H]6OC[C@@H](O)[C@H](O)[C@H]6O)[C@H](O[C@@H]6OC[C@](O)(CO)[C@H]6O)[C@H]5O)C(C)(C)C4CC[C@@]3(C)[C@]1(C)C[C@H]2O (stereo not given in full),Potency,[1],inactive
same,Potency,[2],inactive
same,outcome,[3],inactive [at 11.6 µM]
same,"activity change, negative = thiol reactive",[4],54.8% [at 11.5 µM]
same,"activity, negative = inhibition",[5],1.29% [at 11.6 µM]
C[C@@H](Oc1cc(-n2cnc3ccc(OC4CCN(C)CC4)cc32)sc1C(N)=O)c1ccccc1C(F)(F)F,Potency,[1],inactive
same,Potency,[2],inactive
same,Potency,[3],inactive
same,Potency,[4],inactive
same,Potency,[5],inactive
CCOC(=O)Nc1cc(-c2ccc(C)c(NS(C)(=O)=O)c2)nn2c(C)nnc12,Potency,[1],inactive
same,Potency,[2],inactive
same,Potency,[3],inactive
same,Potency,[4],inactive
same,Potency,[5],inactive
